Data taken from PubChem BioAssay (NCI).
About 79,000 compounds went through this panel and 15% of them were active in at least one assay; those are over-represented in the sample as a whole. A number with no mark means an inactive call. The source made the active and inactive calls. No stated cut-off is given here; in the data, active means growth inhibition above about 70%; inactive means the rest.

Assays:
[1] = NCI Yeast Anticancer Drug Screen. Data for the rad50 strain (AID 155);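 further: 0% = growth of vehicle-only cultures of the same strain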; details: S. cerevisiae rad50 strain growth inhibition, active compounds read high
Outline: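 Vehicle-treated cultures provide the reference for the growth inhibition reported for compound-exposed, repair-deficient yeast.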

[2] = NCI Yeast Anticancer Drug Screen. Data for the mec2-1 strain (AID 157); details: S. cerevisiae mec2-1 strain, active compounds read high
Outline: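 Yeast mec2-1 mutant treated with compound. Readout: growth inhibition vs vehicle controls.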

[3] = NCI Yeast Anticancer Drug Screen. Data for the sgs1 mgt1 strain (AID 161);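 further: 0% = growth of cultures given vehicle only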; details: S. cerevisiae sgs1 mgt1 strain, active compounds read high
Outline: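 Inhibition of yeast growth, normalised to vehicle-treated controls, is reported for a strain bearing genetic alterations in DNA damage repair.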

[4] = NCI Yeast Anticancer Drug Screen. Data for the cln2 rad14 strain (AID 165);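 further: 0% = growth equal to vehicle treated cultures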; details: S. cerevisiae cln2 rad14 strain, active compounds read high
Outline: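 cln2 rad14 yeast strain; compound exposure; growth inhibition read vs vehicle controls.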

[5] = NCI Yeast Anticancer Drug Screen. Data for the bub3 strain (AID 167); details: S. cerevisiae bub3 mutant strain, active compounds read high
Outline: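 Mutant yeast screening strain plus compound; vehicle-treated cultures serve as the 0% inhibition reference.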

[6] = NCI Yeast Anticancer Drug Screen. Data for the mlh1 rad18 strain (AID 175); details: S. cerevisiae mlh1 rad18 strain growth inhibition, active compounds read high
Outline: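 Yeast w/ defined DNA-repair lesions; compound exposure; growth vs vehicle controls → % inhibition.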

[7] = at 5.0 µM (retest, dose inferred, filed as 0.5)
[8] = at 50.0 µM (retest, dose inferred, filed as 5.0)

Compound | growth inhibition [1, 7] | growth inhibition [1, 8] | growth inhibition ([1]; at 50.0 µM) | growth inhibition [2, 7] | growth inhibition [2, 8] | growth inhibition ([2]; at 50.0 µM) | growth inhibition [3, 7] | growth inhibition [3, 8] | growth inhibition ([3]; at 50.0 µM) | growth inhibition [4, 7] | growth inhibition [4, 8] | growth inhibition ([4]; at 50.0 µM) | growth inhibition [5, 7] | growth inhibition [5, 8] | growth inhibition ([5]; at 50.0 µM) | growth inhibition [6, 7] | growth inhibition [6, 8] | growth inhibition ([6]; at 50.0 µM)
C[CH2][Pb]([CH2]C)([CH2]C)[O]C(C)=O | 33% | 48% | 84.8% (active) | 43% | 40% | 76% (active) | 11% | 98% (active) | 86.8% (active) | 29% | 96% (active) | 52.7% | 26% | 97% (active) | 82.4% (active) | 35% | 59% | 77.1% (active)
CC(=O)OCC12CC(O)C(C)=CC1OC1C(O)C(OC(C)=O)C2(C)C12CO2 (stereo not given) | 8% | 33% | 91.8% (active) | 12% | 36% | 91% (active) | 13% | 36% | 90.3% (active) | 16% | 39% | 77.3% (active) | 8% | 21% | 91.8% (active) | 8% | 37% | 92.1% (active)
COc1ccc2c(ccc3oc([N+](=O)[O-])cc32)c1 | 93% (active) | 95% (active) | 85.9% (active) | 96% (active) | 97% (active) | 91% (active) | 93% (active) | 94% (active) | 79.8% (active) | 97% (active) | 96% (active) | 85.2% (active) | 87% (active) | 91% (active) | 68% | 95% (active) | 96% (active) | 84.2% (active)
O=C(O)C(F)(F)C(F)(F)C(=O)O | 8% | -3% | 0.35% | 3% | 0% | -1.4% | -5% | -2% | 4.8% | 6% | 1% | -16.1% | 5% | 26% | -3.15% | 5% | -2% | 5.25%
CCCCCCCCCCC(=O)O.[Pb] | -14% | 2% | 55.5% | -10% | 6% | 5.05% | -7% | 9% | 38.5% | -2% | -1% | 14.2% | -1% | -4% | -16.1% | -5% | -12% | 68.2%
O=Cc1ccccc1O.O=Cc1ccccc1O.[O]=[Mo]=[O] | 5% | 29% | 11.8% | -1% | 36% | 3.65% | 8% | 41% | 8.2% | -7% | 16% | 42% | -3% | 34% | -5.6% | 2% | 46% | 2.45%
O=[N+]([O-])C=C([SH2+])[SH2+].O=[N+]([O-])C=C([SH2+])[SH2+].[Ni+2].c1ccc(C[P+](c2ccccc2)(c2ccccc2)c2ccccc2)cc1 | 3% | 44% | 93.5% (active) | 7% | 72% (active) | 97.7% (active) | 5% | 52% | 96.7% (active) | -7% | 19% | 87.8% (active) | -1% | 47% | 96.2% (active) | 26% | 83% (active) | 93.3% (active)
Cc1ccc2c(c1)N(CCN(CCCl)CCCl)c1c(ccc3ccccc13)S2 | 0% | 83% (active) | 90.2% (active) | -1% | 87% (active) | 67.2% | -9% | 84% (active) | 93.4% (active) | -6% | 79% (active) | 75.4% (active) | -1% | 82% (active) | 34.7% | 11% | 84% (active) | 91.9% (active)
COc1cc(/C=C(/C)[N+](=O)[O-])ccc1O | 90% (active) | 99% (active) | 99.1% (active) | 13% | 100% (active) | 99.6% (active) | 42% | 54% | 99.5% (active) | 19% | 99% (active) | 98.6% (active) | 14% | 99% (active) | 99.1% (active) | 59% | 99% (active) | 99.2% (active)
CCOC(=O)c1[nH]cnc1/N=N/N(C)N | 97% (active) | 98% (active) | 86.8% (active) | 99% (active) | 99% (active) | 92% (active) | 53% | 87% (active) | 90.1% (active) | 28% | 81% (active) | 89.2% (active) | 47% | 88% (active) | 89.5% (active) | 97% (active) | 97% (active) | 90% (active)
